# Source: ChEMBL document CHEMBL4513216, “Probing the Open Global Health Chemical Diversity Library for Multistage-Active Starting Points for Next-Generation Antimalarials” (ACS Infect Dis, 2020)
# The campaign covered roughly 68,000 compounds. About 2,700 (4%) showed an effect of 50% or more. This is one part of a sample in which strong results are shown more often than they occur.
# Tested on: Plasmodium berghei
# Test: Screen against P. berghei liver stage (PbLuc), transformed with Luciferase, at 2uM
# Type: functional, HepG2
# Conditions: tested at 2 uM
row,Compound,INHIBITION
1,Fc1ccc(-c2c[nH]c([C@@H]3COCCN3)n2)cc1,32.59%
2,CC(NC(=O)COc1cccc[n+]1[O-])C1CC1 (centres undefined),25.69%
3,CCCNC(=O)Nc1ccn(CCCOC)n1,-27.36%
4,CCN1CCCC1CNC(=O)c1cc(COc2cccc(F)c2)[nH]n1 (centres undefined),21.67%
5,Cn1ccnc1N1CCN(C(=O)Cc2ccc(Cl)cc2)CC1,29.05%
6,Cc1cc(CCC(=O)N2CCOCC2)ccc1Br,33.64%
7,CN(C)Cc1ccccc1Cn1cncc1-c1cnn(C)c1,55.3%
8,Cc1nc(COCc2cnc3n2CCN(CC2CCC2)C3C)cs1 (centres undefined),25.35%
9,Cc1ccc(CNC(=O)NC(C)Cn2cccn2)cn1 (centres undefined),49.01%
10,Cc1nc(NC(=O)c2c(-n3cnnn3)sc3c2CCCC3)sc1C,76.25%
11,O=S(=O)(CCN1CCOC(Cn2cccn2)C1)c1ccccc1 (centres undefined),-34.9%
12,NC(=O)N1CCCN(CC(=O)NCCc2c(F)cccc2F)CC1,19.12%
13,Cc1ccc(CN2CC[C@@H](NC(=O)c3cccnc3)[C@H](O)C2)s1,-38.78%
14,O=C([C@H]1CCCO1)N1CCC2(CC1)C(=O)N(CC1CC1)c1ccccc12,58.95%
15,CC(C)NC(=O)N1CCCCC1c1nnc2n1CCNC2 (centres undefined),-15.93%
16,NCCNS(=O)(=O)Cc1ccc(Br)cc1,50.59%
17,Cc1cccc(N2CCN(C(=O)NC(C)c3nncn3C)CC2)c1 (centres undefined),48.64%
18,CCC(=O)N1CCC(Oc2ccc(C(=O)NCCN(C)C)cc2Cl)CC1,51.96%
19,CN1CCc2nc(N(C)C)nc(N3CCC(O)CC3)c2C1,21.24%
20,Fc1cc(CNCc2ccc3c(c2)CCO3)ccc1N1CCOCC1,-10.05%
21,CCOCCN1CCN(Cc2nnc(C3CC3)o2)CC1,51.7%
22,Cc1ccc(C(=O)N2CC3(CCCCC3)c3cc(C(=O)O)ccc32)cn1,-46.89%
23,O=C(c1ccccc1-c1nnn[nH]1)N1CCOC(C(F)(F)F)C1 (centres undefined),-12.13%
24,CS(=O)(=O)N[C@H]1CCO[C@]2(CCN(C(=O)c3ccccn3)C2)C1,36.75%
25,Cc1cc(CS(=O)(=O)c2ccccc2)no1,58.69%
26,CNC(=O)CN1CCCC12CCN(C(=O)c1ccoc1)CC2,23.09%

row,Compound,INHIBITION
1,CC(C)c1nnc2n1CCN(C(=O)CN1CCc3sccc3C1)C2,-9.3%
2,Cc1c(NC(=O)CN2CCN(C3CCCC3)C(=O)C2)cnn1C,17.24%
3,CC(C)CN1CCC2(Cc3ccccc3NC2=O)C1 (centres undefined),-1.69%
4,Cc1cc2c(=O)n3c(nc2s1)CCN(C(=O)c1nn(C)cc1Cl)CC3,26.56%
5,CCn1c(C)cc(C(=O)NCc2cccc(S(=O)(=O)NC)c2)c1C,62.01%
6,OC1(Cn2ccc3ncccc32)CCN(Cc2cc(F)cc(F)c2)CC1,31.56%
7,COc1cc(C(=O)N(Cc2cnn(C)c2)C(C)C)ccc1C,53.98%
8,c1ccc(NC[C@@H]2CCC[C@@H]3CN(Cc4csnn4)C[C@@H]32)nc1,24.51%
9,O=C(Cc1cccc(F)c1)NCCNCc1cccc(O)c1,57.33%
10,CC(C)c1nc(C2CCCN2C(=O)c2ccc(N(C)C)nn2)no1 (centres undefined),-9.66%
11,NC(=O)COc1ccc(C(=O)N2CCCC(n3ccnc3)C2)cc1 (centres undefined),-10.05%
12,CCC[C@@H]1CN(Cc2ccc(C(F)(F)F)nc2)C[C@H]1C(=O)O,21.97%
13,CC(C(=O)Nc1nccs1)N1CCc2nn(C)c(=O)cc2C1 (centres undefined),16.82%
14,COc1cc(CCC(=O)NC(C)C)ccc1OCC(F)(F)F,-56.02%
15,Cn1cc(CN2CCc3ccc(=O)n(CC4CC4)c3CC2)cn1,23.68%
16,Cc1ccc(-c2cc(CNC(=O)N3CCC(O)CC3)on2)cc1,-5.7%
17,COCC(=O)N1C[C@H]2CN(Cc3csc(C)n3)C(=O)[C@H]2C1,-6.13%
18,Cc1noc(-c2ccc(N3CCCC(C(=O)N4CCSCC4)C3)nc2)n1 (centres undefined),-13.24%
19,O=C(NC1CCCC1)C1CCN(c2cc(-n3ccnc3)ncn2)CC1,70.33%
20,O=C(NCC1CCOC1)c1cc(-c2ccc(Cl)cc2)n[nH]1 (centres undefined),61.07%
21,CN1CC2(CCN(C(=O)c3ccc4c(=O)n(C)cnc4c3)C2)OC1=O (centres undefined),52.03%
22,Cc1nccnc1CCC1COCCN1C(=O)CCc1c(C)noc1C (centres undefined),-12.6%
23,COCC1CCN(S(=O)(=O)c2ccc(C(=O)NCC(F)F)cc2)C1 (centres undefined),15.44%
24,O=C(NCc1ccccn1)NCC(c1ccco1)N1CCCCC1 (centres undefined),-18.65%
25,O=S(=O)(NC1=NCN(CCc2cccs2)CN1)c1ccccc1,18.22%
26,COCCn1cnc(-c2cc(C(=O)NC(C)C)c3ccccn23)c1,1.48%

row,Compound,INHIBITION
1,CCCS(=O)(=O)NCC(O)c1c(Cl)cccc1Cl (centres undefined),-35.21%
2,Cc1cccc(C(=O)NCc2ccc(CS(N)(=O)=O)cc2)n1,-45.83%
3,CCN1CC2(CCNCC2)COc2ccccc2S1(=O)=O,3%
4,COc1ccc(-c2csc(-c3cccc(C(=O)O)c3)n2)cc1OC,-60.47%
5,Cc1ccccc1N1CCN(c2ccncn2)C(C)C1 (centres undefined),-90.79%
6,COCCCN(C)C(=O)Cn1cccc(OC)c1=O,50.59%
7,CC(C)CN1CCN(S(=O)(=O)c2cn(C)cn2)[C@H]2CS(=O)(=O)C[C@H]21,15.74%
8,Cc1cccc2cc(CO)c(N3Cc4cnc(C(C)(C)C)nc4C3)nc12,30.89%
9,CCC(CO)NCc1ccc(-c2ccc(Cl)cc2)o1 (centres undefined),2.25%
10,CCc1noc(C(C)N2CCN(c3ncnc4sccc34)CC2)n1 (centres undefined),52.89%
11,O=C(Cc1cccs1)NCC1(O)CCc2ccccc2C1 (centres undefined),24.6%
12,O=C(NCc1ccc(OCC2CC2)nc1)C1COc2ccccc2O1 (centres undefined),2.21%
13,NC(=O)c1ccc2c(c1)nc1n2CCN(Cc2cccnc2)C1,8.41%
14,CN(C(=O)Cn1nc(-c2ccc(F)cc2)ccc1=O)C1CCS(=O)(=O)C1 (centres undefined),11.87%
15,CN(Cc1nnnn1C1CC1)c1cccc2ccccc12,4.86%
16,O=C(O)CC1COCCN1CCCc1ccccc1 (centres undefined),3.35%
17,COc1ncc(-c2ccc(O)cc2)c(OC)n1,24.44%
18,NC(=O)CN1CCCC1c1csc(Nc2cnccn2)n1 (centres undefined),-20.73%
19,CN1CCC2(COCCN(Cc3cccc(C#N)c3)C2)C1 (centres undefined),16.03%
20,O=C(O)c1cccnc1N1CCN(Cc2ccc(F)cc2)C(CCO)C1 (centres undefined),78.43%
21,C[C@@H]1CN(C(=O)CCc2nncn2C)CC[C@@]1(O)C1CCC1,12.43%
22,NC(=O)CCn1cc(CNCCCc2ccncc2)c2ccccc21,3.49%
23,CN(Cc1nnc2n1CCC2)C(=O)c1ccc2c(c1)CCO2,29.42%
24,COc1ccc(C2SCC(=O)Nc3ccsc32)cc1OC (centres undefined),7.62%
25,NC(=O)C1CCN(CCCNC(=O)Nc2nccs2)CC1,28.14%
26,Cc1ccc(C2CCCCCN2CCCS(C)(=O)=O)o1 (centres undefined),38.67%

row,Compound,INHIBITION
1,Cc1cccc(CN2C(=O)C[C@H]3[C@@H]2CCN3Cc2cccs2)n1,63.06%
2,CCc1nnc2n1CCN(C(C(=O)N(CC)CC)c1ccccc1)C2 (centres undefined),47.85%
3,COc1cc(NC(=O)c2nc3ccccc3n(C)c2=O)cc(OC)c1,-1.01%
4,CCOCc1nnc(NCc2cccc(C)c2)o1,55.39%
5,Cc1ccc(CN2CCC[C@@H]3CN(C(=O)c4ccco4)C[C@@H]32)o1,50.17%
6,COCCN1CCc2ncnc(NC(C)C)c2CC1,3.6%
7,CCN1CCCC(C)(C(=O)NCc2nncn2CCc2ccccc2)C1 (centres undefined),-4.93%
8,NC(=O)CCn1ccc(NC(=O)c2ccc(OCC3CC3)cc2)n1,-52.01%
9,Cc1cnc2c(c1NCc1ccncc1)c(=O)n(C)c(=O)n2C,29.42%
10,Cc1cccc(-c2nc(C)nn2CC(=O)NC(C)C)c1,-15.28%
11,CC[C@@H]1N(Cc2nccs2)CCC[C@]12CCC(=O)N2C,45.22%
12,Clc1cnccc1N1CCC(OC2CCOCC2)CC1,-76.37%
13,c1ccc(CN2CCc3ncnc(C4CC4)c3CC2)cc1,14.13%
14,CC(=O)N1CC2(CCCC2)c2ccccc21,3.01%
15,COc1cccc(-c2n[nH]cc2C(=O)NC(C)c2n[nH]c(C)n2)c1 (centres undefined),64.2%
16,COc1cccc(C(=O)N2CC[C@@H]3[C@H](CC2)N(C)CCS3(=O)=O)c1,-14.21%
17,COc1ccc(CNC(=O)NCCc2csc(C)n2)cn1,-33.61%
18,O=c1c(Cc2ccc(Cl)cc2Cl)c(O)ccn1CC1CC1,31.56%
19,CC(=O)N[C@H]1CCN(C(=O)c2cc(Cn3cnc4ccccc43)[nH]n2)C1,60.71%
20,Fc1ccc(-c2nnc(CN3CCOC(Cn4cncn4)C3)o2)cc1 (centres undefined),-77.99%
21,Cc1nc2ccccn2c1CN(Cc1cccnc1)CC1CCCO1 (centres undefined),41.76%
22,Cc1noc(CCCC(=O)NC(C)c2cccnc2)n1 (centres undefined),-19.76%
23,Cc1noc(C)c1CN1CCc2ncnc(-c3ccc(F)cc3)c2CC1,49.45%
24,Cc1ccc(C(CC(=O)O)NC(=O)CCc2cccs2)cc1 (centres undefined),-34.12%
25,O[C@H]1CN(CCOc2ccc(F)cc2)CC[C@@]12CCCO2,9.05%
26,COCCN1CCCC(c2cncc(Oc3ccccc3OC)n2)C1 (centres undefined),41.56%
